Among the data in PubChem BioAssay (Tox21) are outcome and Potency values, retold here.

A number with no mark means an inactive call. Inconclusive results are not listed. Active and inactive are the calls of the source. Unless noted, the call rests on the fitted dose curve; in most records, active means well fitted curve in the direction sought with a large enough effect in the repeat runs; inconclusive means weak or mixed curves; inactive means no such curve, though single readings can be large; an effect the other way counts as inactive or inconclusive.

Assay [1] concerns the target Progesterone receptor (Homo sapiens) (UniProt P06401). Kind of assay: qHTS assay to identify small molecule agonists of the progesterone receptor (PR) signaling pathway (AID 1346784; calls by dose curve; further: nearly all actives have a fitted effect of over 30% in size). In short, it runs like this:
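Compounds were tested for PR agonism in HEK 293T cells bearing a beta-lactamase gene under UAS control. Treatment lasted 16 hr at 37C; signal came from fluorescence of a FRET substrate.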

The target is the same in assay [2]. Kind of assay: qHTS assay to identify small molecule antagonists of the progesterone receptor (PR) signaling pathway (AID 1346795; active means well fitted inhibition curve with a large enough effect in the signal ratio in the repeat runs, not every such curve was filed as active; the % refers to the signal ratio). In short, it runs like this:
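In HEK293T cells bearing the PR-UAS-bla reporter, compound effects on promegestone-driven (1 nM) beta-lactamase expression are assessed after 16 hr using a fluorescent FRET substrate incubated 2 hr at room temperature.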

The nature of assay [3]: qHTS assay to identify small molecule antagonists of the progesterone receptor (PR) signaling pathway - cell viability counter screen (AID 1346798). Further: series mostly up to about 92 µM; nearly all actives have a fitted effect of over 50% in size. A digest of the protocol:
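Following a 4 hr attachment, PR-UAS-bla HEK293T cells in charcoal-stripped FBS medium were exposed to compounds with R5020 for 16 hr; CellTiter-Glo was added and luminescence read after 30 min at room temperature.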
(In general: Quantitative high-throughput screening tests each substance at several concentrations.)

A short description of assay [4]: qHTS assay to identify small molecule agonists of the progesterone receptor (PR) signaling pathway - cell viability counter screen (AID 1346799; calls by dose curve; further: nearly all actives have a fitted effect of over 45% in size). A digest of the protocol: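 Here, 3,000 PR-UAS-bla HEK293T cells per well were treated with compounds for 16 hr after a 6 hr preincubation at 37C and 5% CO2; cell viability is the CellTiter-Glo luminescence signal.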
Assay [5] is described as follows: qHTS assay to identify small molecule antagonists of the TGF-beta/Smad signaling pathway - cell viability counter screen (AID 1346824). Further: nearly all actives have a fitted effect of over 50% in size. A digest of the protocol:
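Cytotoxicity counter-screen run in the same wells as the beta-lactamase Smad reporter read: CellTiter-Glo luminescence after 30 min at room temperature. HEK 293T SBE-bla cells had 5 hr compound exposure at 37 C with TGF-beta1 (0.25 ng/mL stock).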

A short description of assay [6]: qHTS assay to identify small molecule agonists of the TGF-beta/Smad signaling pathway - cell viability counter screen (AID 1346829). Further: top concentration of the series differs between compounds; nearly all actives have a fitted effect of over 45% in size. In short, it runs like this: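 CellTiter-Glo luminescence readout; SBE-bla HEK 293T cells, overnight plating, compound 5 hr at 37 C/5% CO2, then bla substrate 2 hr RT, then CellTiter-Glo 30 min RT.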
Assay [7] can be described thus: qHTS assay to identify small molecule agonists of the TGF-beta/Smad signaling pathway (AID 1346859; active means well fitted activation curve with a large enough effect in the signal ratio in the repeat runs, not every such curve was filed as active; the % refers to the signal ratio; further: series mostly up to about 77 µM). A digest of the protocol: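 Each well held 4,000 SBE-bla HEK 293T cells incubated overnight before compound addition; 5 hr later the cleavable FRET substrate went on for 2 hr at room temperature, and fluorescence was read at two emissions.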
Assay [8] deals with Thyrotropin-releasing hormone receptor (Homo sapiens) (UniProt P34981). Description: qHTS assay to identify small molecule antagonists of the thyrotropin-releasing hormone receptor (TRHR) signaling pathway (AID 1346877; active means well fitted inhibition curve with a large enough effect in the repeat runs, not every such curve was filed as active; further: series mostly up to about 51 µM). A digest of the protocol: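 In this cell-based calcium flux format, HEK293 cells expressing TRHR received test compound for 5 min before the agonist TRH (1 nM final). Dye loading lasted 2 h at 37 °C.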
Chain of Thyrotropin-releasing hormone receptor (Homo sapiens) (P34981 whole entry, looked up): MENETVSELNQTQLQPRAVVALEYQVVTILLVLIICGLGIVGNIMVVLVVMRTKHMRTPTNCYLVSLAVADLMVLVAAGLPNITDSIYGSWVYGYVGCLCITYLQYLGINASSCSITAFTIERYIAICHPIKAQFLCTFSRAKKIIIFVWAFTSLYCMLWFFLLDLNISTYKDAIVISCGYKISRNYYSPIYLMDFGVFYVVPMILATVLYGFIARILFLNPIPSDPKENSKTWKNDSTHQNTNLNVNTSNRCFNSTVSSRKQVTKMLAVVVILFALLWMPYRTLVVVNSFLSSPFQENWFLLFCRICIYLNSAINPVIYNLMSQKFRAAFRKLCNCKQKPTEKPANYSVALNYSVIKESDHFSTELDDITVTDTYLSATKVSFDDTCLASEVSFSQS

The target is the same in assay [9]. Description: qHTS assay to identify small molecule agonists of the thyrotropin-releasing hormone receptor (TRHR) signaling pathway (AID 1346891; calls by dose curve; further: series mostly up to about 58 µM). A digest of the protocol: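 Screening of agonists relied on calcium signalling in HEK293 cells expressing human TRHR: dye loading 2 h at 37 °C preceded compound addition and a 3-min fluorescence time course.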
The nature of assay [10]: Human pregnane X receptor (PXR) small molecule agonists, qHTS cell viability counter screen (AID 1346977). Further: nearly all actives have a fitted effect of over 50% in size. In short, it runs like this:
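Tox21 qHTS format; PXR-Luc HepG2, 2,000/well, charcoal-stripped FBS 5%. Cpd exposure 24hr. Read: CellTiter-Fluor fluorescence, multiplexed with luciferase.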

Assay [11] is described as follows: Caspase-3/7 induction in HepG2 cells by small molecules, qHTS assay (AID 1346978). Further: nearly all actives have a fitted effect of over 15% in size. A digest of the protocol:
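Caspase-3/7 induction was measured by Caspase-Glo 3/7 luminescence (30 min, room temperature) after a 17 hr compound exposure of wild-type HepG2 cells seeded at 2,000 per well and pre-incubated 5 hr.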

Assay [12] in a line: Caspase-3/7 induction in CHO-K1 cells by small molecules, qHTS assay (AID 1346980). Further: nearly all actives have a fitted effect of over 15% in size. In short, it runs like this:
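Luminescent Caspase-Glo 3/7 read (30min, room temperature) quantified apoptosis induction. Cells were wild-type CHO-K1, treated with compound for 17hr at 37 C and 5% CO2.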

The nature of assay [13]: Caspase-3/7 induction in HepG2 cells by small molecules, qHTS cell viability counter screen (AID 1346981). Further: nearly all actives have a fitted effect of over 30% in size. Further: potency means the concentration at half of the fitted maximal effect. A digest of the protocol: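 Counter screen for cytotoxicity: HepG2 exposed 16 hr to compounds, then CellTiter-Fluor viability signal (fluorescence, 1 hr reagent incubation).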
Assay [14] deals with Nuclear receptor subfamily 1 group I member 2 (Homo sapiens) (UniProt O75469). Description: Human pregnane X receptor (PXR) small molecule agonists, qHTS assay (AID 1346982). Further: nearly all actives have a fitted effect of over 35% in size. In short, it runs like this: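 Luminescence (ONE-Glo, 30 min RT) after 24 hr compound exposure of PXR-Luc HepG2 cells; cells rested 5 hr post-plating in 5% charcoal-stripped FBS medium.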
Chain of Nuclear receptor subfamily 1 group I member 2 (Homo sapiens) (O75469 whole entry, looked up): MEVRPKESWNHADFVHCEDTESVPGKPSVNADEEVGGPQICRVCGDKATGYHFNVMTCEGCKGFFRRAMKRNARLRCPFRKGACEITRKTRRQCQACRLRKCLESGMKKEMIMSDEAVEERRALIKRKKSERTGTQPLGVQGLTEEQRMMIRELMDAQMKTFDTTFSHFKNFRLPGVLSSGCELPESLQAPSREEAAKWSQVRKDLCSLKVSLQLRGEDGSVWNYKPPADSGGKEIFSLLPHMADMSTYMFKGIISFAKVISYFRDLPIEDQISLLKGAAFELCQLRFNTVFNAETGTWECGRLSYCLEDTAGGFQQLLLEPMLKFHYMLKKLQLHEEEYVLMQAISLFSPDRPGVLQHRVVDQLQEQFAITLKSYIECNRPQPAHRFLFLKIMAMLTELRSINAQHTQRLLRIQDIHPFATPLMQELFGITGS
The target in assay [15] is Cytochrome P450 2D6 (Homo sapiens) (UniProt P10635). Kind of assay: Cytochrome P450 Family 2 Subfamily D Member 6 (CYP2D6) small molecule antagonists: luciferase reporter qHTS assay (AID 1671196). Further: series mostly up to about 120 µM; nearly all actives have a fitted effect of over 50% in size. In short, it runs like this: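 Inhibition of CYP2D6 was gauged by loss of luminescence, since light produced tracks the luciferin generated from a proluciferin substrate. A 10 min room-temperature preincubation preceded 1 h NADPH-supported turnover.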
Chain of Cytochrome P450 2D6 (Homo sapiens) (P10635 whole entry, looked up): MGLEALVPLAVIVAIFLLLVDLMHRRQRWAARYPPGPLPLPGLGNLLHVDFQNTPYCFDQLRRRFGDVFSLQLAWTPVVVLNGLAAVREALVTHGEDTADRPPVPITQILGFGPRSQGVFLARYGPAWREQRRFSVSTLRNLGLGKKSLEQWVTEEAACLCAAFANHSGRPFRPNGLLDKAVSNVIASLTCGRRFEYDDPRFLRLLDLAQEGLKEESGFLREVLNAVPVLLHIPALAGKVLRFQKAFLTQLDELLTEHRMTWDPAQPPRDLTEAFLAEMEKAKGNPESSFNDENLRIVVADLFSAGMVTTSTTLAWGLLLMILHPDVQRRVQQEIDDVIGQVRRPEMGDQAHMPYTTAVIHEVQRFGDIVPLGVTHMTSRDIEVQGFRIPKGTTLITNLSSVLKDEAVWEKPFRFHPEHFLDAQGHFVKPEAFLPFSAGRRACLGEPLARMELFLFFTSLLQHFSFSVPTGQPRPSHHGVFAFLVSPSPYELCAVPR
For orientation: Reporter assays use an easily measured gene product as a stand-in for the process of interest.

In assay [16] the target is Cytochrome P450 2C19 (Homo sapiens) (UniProt P33261). Description: Cytochrome P450 Family 2 Subfamily C Member 19 (CYP2C19) small molecule antagonists: luciferase reporter qHTS assay (AID 1671197). Further: nearly all actives have a fitted effect of over 65% in size. Further: potency means the concentration at half of the fitted maximal effect. A digest of the protocol:
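Enzyme-substrate mix with proluciferin substrate (P450-Glo CYP2C19 system) preincubated with compounds 10 min at room temperature; NADPH regeneration solution added, 37C for 1 h; detection reagent stops reaction, luminescence read after 20 min. Ketoconazole positive control.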

A short description of assay [17]: Caspase-3/7 induction in CHO-K1 cells by small molecules, qHTS cell viability counter screen (AID 1346979). Further: nearly all actives have a fitted effect of over 35% in size. Further: potency means the concentration at half of the fitted maximal effect. In short, it runs like this:
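CellTiter-Fluor viability check, qHTS format: wild-type CHO-K1, 16hr compound treatment, 1hr reagent incubation, fluorescence read.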

Chain of Cytochrome P450 2C19 (Homo sapiens) (P33261 whole entry, looked up): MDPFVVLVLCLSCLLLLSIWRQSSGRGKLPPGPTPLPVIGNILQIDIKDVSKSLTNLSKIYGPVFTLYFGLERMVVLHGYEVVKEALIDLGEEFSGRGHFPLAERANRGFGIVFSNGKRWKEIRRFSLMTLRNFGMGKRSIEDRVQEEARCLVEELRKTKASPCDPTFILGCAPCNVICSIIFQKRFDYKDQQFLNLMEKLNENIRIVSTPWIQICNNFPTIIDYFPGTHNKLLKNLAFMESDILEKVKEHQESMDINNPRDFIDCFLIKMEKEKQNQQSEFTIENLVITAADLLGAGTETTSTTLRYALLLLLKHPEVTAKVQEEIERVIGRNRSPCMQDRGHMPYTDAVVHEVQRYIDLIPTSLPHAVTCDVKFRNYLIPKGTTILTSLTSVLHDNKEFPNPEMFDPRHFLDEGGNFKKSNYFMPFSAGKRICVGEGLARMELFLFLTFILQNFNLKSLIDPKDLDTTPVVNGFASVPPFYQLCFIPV
Chain of Progesterone receptor (Homo sapiens) (P06401 whole entry, looked up): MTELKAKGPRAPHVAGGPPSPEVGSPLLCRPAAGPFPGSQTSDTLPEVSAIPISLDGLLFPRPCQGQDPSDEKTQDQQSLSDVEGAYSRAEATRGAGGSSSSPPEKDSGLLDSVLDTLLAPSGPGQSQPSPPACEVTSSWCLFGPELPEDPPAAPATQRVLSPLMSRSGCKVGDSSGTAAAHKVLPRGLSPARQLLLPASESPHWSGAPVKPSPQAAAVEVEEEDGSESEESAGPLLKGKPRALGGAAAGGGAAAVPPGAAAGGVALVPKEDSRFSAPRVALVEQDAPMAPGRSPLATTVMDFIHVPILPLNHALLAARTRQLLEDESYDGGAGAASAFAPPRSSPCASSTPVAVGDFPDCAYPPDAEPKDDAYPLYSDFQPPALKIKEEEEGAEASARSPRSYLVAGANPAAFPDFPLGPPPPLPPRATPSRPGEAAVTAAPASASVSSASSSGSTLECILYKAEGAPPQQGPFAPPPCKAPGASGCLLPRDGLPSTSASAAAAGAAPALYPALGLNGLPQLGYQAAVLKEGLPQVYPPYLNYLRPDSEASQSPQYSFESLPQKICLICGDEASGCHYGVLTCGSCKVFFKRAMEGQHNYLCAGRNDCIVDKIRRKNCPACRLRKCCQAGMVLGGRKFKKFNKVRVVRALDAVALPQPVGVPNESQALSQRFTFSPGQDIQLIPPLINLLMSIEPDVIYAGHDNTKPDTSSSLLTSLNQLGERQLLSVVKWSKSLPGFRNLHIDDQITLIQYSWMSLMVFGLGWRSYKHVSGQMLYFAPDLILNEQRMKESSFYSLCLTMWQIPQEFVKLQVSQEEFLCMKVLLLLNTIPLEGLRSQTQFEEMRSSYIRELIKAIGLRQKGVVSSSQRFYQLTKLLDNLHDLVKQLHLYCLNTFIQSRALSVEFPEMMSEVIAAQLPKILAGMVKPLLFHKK

`CCN(CC)C(C)=O`: the result in assay [1], in assay [7], in [8] and in assay [11] was inactive. Besides, the Potency result in assay [2], in assay [3], in assay [4], in [5], in assay [6] and in assay [9] was “inactive” throughout. The Potency result in [10], in [12], in assay [13] and in [14] was “inactive” throughout.
Take `CCOC(=O)CC(C)C`: the call in [1], in assay [7], in [8] and in [11] was inactive. The Potency result in assay [2], in assay [3], in assay [4], in [5], in assay [6] and in assay [9] was “inactive” in each case. Besides, the Potency entry in assay [10], in [12], in [13], in [14], in [15] and in [16] was “inactive” in each case.
In the case of `COc1cc(C(C)(C)C)c(O)c(C(C)(C)C)c1`, the compound was called inactive in assay [1], in assay [7], in assay [8] and in assay [11]. For the same compound, the Potency result in assay [2], in assay [3], in [4], in assay [5], in assay [6] and in assay [9] was “inactive” in each case. The Potency result in assay [10], in assay [17], in [12], in assay [13], in [14] and in assay [15] was “inactive” each time. The Potency in [16] was 35.6 µM (active).
Consider `NCCCN(CCO)CCO`, for which the call in assay [1], in assay [7], in assay [8] and in assay [11] was inactive. Further, the Potency entry in assay [2], in assay [3], in assay [4], in assay [5], in assay [6] and in assay [9] was “inactive” throughout. In addition, the Potency entry in assay [10], in [17], in assay [12], in [13], in [14] and in [16] was “inactive” throughout.
Consider `CC(C)(C)c1ccc(S)cc1`, for which the result in assay [1], in assay [7], in assay [8] and in assay [11] was inactive. The Potency result in assay [2], in assay [3], in assay [4], in assay [5], in assay [6] and in assay [9] was “inactive” in each case. Besides, the Potency result in [10], in assay [12], in [13], in assay [14] and in assay [15] was “inactive” each time.
`CCCC(=O)OCC`: the compound was called inactive in [1], in assay [7], in [8] and in [11]. Also, the Potency entry in assay [2], in assay [3], in [4], in assay [5], in [6] and in assay [9] was “inactive” throughout. Moreover, the Potency result in assay [10], in [12], in [13], in assay [14], in assay [15] and in assay [16] was “inactive” each time.
On to `CC1=CC(=O)/C(=C(/C)O)C(=O)O1`, for which the compound was called inactive in assay [1], in assay [7], in assay [8] and in [11]. Also, the Potency entry in assay [2], in assay [3], in assay [4], in assay [5], in [6] and in assay [9] was “inactive” each time. For the same compound, the Potency result in assay [10], in [17], in [12], in [13], in assay [14] and in assay [15] was “inactive” each time.
For `N#CCCNCCC#N`, the outcome in assay [1], in [7], in assay [8] and in [11] was inactive. In addition, the Potency result in [2], in assay [3], in [4], in [5], in [6] and in [9] was “inactive” in each case. The Potency entry in assay [10], in assay [17], in assay [12], in assay [13], in assay [14] and in [15] was “inactive” each time. In addition, the Potency result in [16] was “inactive”.
With `CC(=O)/C=C/C1C(C)=CCCC1(C)C` (stereo unspecified), the call in assay [1], in assay [7], in assay [8] and in [11] was inactive. Also, the Potency entry in assay [2], in [3], in [4], in assay [5], in assay [6] and in assay [9] was “inactive” each time. In addition, the Potency result in [10], in [17], in [12], in assay [13], in assay [14] and in assay [15] was “inactive” in each case.
Consider `FC(F)(F)C(F)(F)C(F)(F)C(F)(F)C(F)(F)C(F)(F)CCI`, for which the compound was classed as inactive in assay [1], in [7], in [8] and in assay [11]. For the same compound, the Potency entry in [2], in assay [3], in assay [4], in [5], in [6] and in [9] was “inactive” each time. The Potency entry in assay [10], in assay [17], in assay [12], in assay [13], in [14] and in [16] was “inactive” throughout.
Turning to `ClC(Cl)(Cl)c1ccc(C(Cl)(Cl)Cl)cc1`, the call in assay [1], in [7], in [8] and in assay [11] was inactive. For the same compound, the Potency result in assay [2], in assay [3], in [4], in assay [5], in [6] and in assay [9] was “inactive” each time. The Potency result in assay [10], in [17], in [12], in assay [13] and in [14] was “inactive” throughout.
Regarding `O=C1CCCCCO1`, the result in [1], in assay [7], in assay [8] and in assay [11] was inactive. The Potency entry in assay [2], in assay [3], in [4], in assay [5], in assay [6] and in [9] was “inactive” each time. For the same compound, the Potency entry in assay [10], in [17], in [12], in [13], in [14] and in [16] was “inactive” in each case.
Regarding `O=[N+]([O-])c1cccc(Cl)c1Cl`, the outcome in assay [1], in assay [7], in assay [8] and in assay [11] was inactive. The Potency result in assay [2], in [3], in assay [4], in assay [5], in assay [6] and in [9] was “inactive” throughout. Further, the Potency entry in assay [10], in assay [17], in [12], in assay [13], in assay [14] and in assay [15] was “inactive” in each case.
Consider `N[C@H]1C(O)O[C@H](CO)[C@H](O)[C@@H]1O` (stereo partly specified), for which the call in assay [1], in [7], in assay [8] and in [11] was inactive. In addition, the Potency entry in assay [2], in assay [3], in [4], in assay [5], in assay [6] and in [9] was “inactive” in each case. Further, the Potency entry in assay [10], in assay [17], in [12], in assay [13], in assay [15] and in assay [16] was “inactive” throughout.
As to `Cc1cc(C)c(S(=O)(=O)O)cc1N=Nc1cc(S(=O)(=O)O)c2ccccc2c1O`, the compound was classed as inactive in assay [1], in assay [7], in assay [8] and in assay [11]. The Potency entry in assay [2], in assay [3], in [4], in assay [5], in assay [6] and in assay [9] was “inactive” each time. Besides, the Potency entry in assay [12] and in assay [14] was “inactive” each time. Also, the figures for the Potency in assay [17] and in assay [13] were 30.6 µM (active) and 34.4 µM (active), respectively.
`CC(O)C1CCCCC1` (stereo unspecified): the outcome in assay [1], in assay [7], in assay [8] and in [11] was inactive. The Potency result in [2], in [3], in assay [4], in assay [5], in assay [6] and in assay [9] was “inactive” in each case. The Potency result in assay [10], in assay [12], in [13], in assay [14] and in assay [16] was “inactive” each time.
